# Experiments:
# Experiment in all cases: DAPPL (digital affinity profiling via proximity ligation, sequencing); 10 mM Tris-HCl pH 7.5, 50 mM NaCl, 1 mM DTT, 4% glycerol, room temperature, 30 min; GST-TFs on glutathione beads, 16-mer random dsDNA library, 0.1% formaldehyde crosslink after washing; high values mean tight binding
# Conditions in all cases: protein: recombinant; tags: N-terminal GST; dsDNA, one strand shown
# [1] = molecular target: T1, FLI1 (Homo sapiens, UniProt Q01543 1-452)
# T1 sequence: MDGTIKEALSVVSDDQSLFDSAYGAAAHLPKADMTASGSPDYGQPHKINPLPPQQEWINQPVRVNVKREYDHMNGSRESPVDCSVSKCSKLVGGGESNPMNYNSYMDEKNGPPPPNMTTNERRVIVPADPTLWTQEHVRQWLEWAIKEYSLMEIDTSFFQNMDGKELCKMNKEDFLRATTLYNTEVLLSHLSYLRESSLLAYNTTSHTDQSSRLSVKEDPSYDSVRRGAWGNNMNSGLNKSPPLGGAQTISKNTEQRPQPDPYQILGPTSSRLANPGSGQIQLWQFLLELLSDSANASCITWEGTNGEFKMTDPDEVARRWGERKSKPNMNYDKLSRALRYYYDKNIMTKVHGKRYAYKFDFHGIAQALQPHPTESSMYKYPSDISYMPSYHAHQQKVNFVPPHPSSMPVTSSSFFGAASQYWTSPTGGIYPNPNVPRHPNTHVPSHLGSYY
# How it was run: (§1)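 Human transcription factors were made in yeast as GST fusions, captured on glutathione beads and barcoded with DNA. With a tag-only sample included, the pool was incubated with 200 nmole of a random double-stranded 16-mer DNA library in Tris/NaCl/DTT/glycerol buffer at room temperature for 30 min, then crosslinked with 0.1% formaldehyde after washing, ligated by proximity, amplified and sequenced. For binding signal, each hexamer's read frequency for a factor is divided by its frequency for the tag-only sample.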
# [2] = molecular target: T2, ELK1 (Homo sapiens, UniProt P19419 1-428)
# T2 sequence: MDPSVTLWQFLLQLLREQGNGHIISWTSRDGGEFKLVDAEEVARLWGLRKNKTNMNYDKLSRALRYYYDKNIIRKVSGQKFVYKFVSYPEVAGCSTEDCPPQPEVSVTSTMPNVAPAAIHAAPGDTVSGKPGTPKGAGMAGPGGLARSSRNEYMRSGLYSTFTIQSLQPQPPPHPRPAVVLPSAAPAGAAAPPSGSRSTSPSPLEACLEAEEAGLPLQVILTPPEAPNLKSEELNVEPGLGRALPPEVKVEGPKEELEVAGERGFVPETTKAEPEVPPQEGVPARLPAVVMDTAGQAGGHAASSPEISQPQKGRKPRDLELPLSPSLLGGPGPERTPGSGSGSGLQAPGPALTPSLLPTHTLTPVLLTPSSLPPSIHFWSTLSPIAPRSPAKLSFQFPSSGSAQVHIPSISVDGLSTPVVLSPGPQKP
# How it was run: as §1
# [3] = molecular target: T3, GABPA (Homo sapiens, UniProt Q06546 1-454)
# T3 sequence: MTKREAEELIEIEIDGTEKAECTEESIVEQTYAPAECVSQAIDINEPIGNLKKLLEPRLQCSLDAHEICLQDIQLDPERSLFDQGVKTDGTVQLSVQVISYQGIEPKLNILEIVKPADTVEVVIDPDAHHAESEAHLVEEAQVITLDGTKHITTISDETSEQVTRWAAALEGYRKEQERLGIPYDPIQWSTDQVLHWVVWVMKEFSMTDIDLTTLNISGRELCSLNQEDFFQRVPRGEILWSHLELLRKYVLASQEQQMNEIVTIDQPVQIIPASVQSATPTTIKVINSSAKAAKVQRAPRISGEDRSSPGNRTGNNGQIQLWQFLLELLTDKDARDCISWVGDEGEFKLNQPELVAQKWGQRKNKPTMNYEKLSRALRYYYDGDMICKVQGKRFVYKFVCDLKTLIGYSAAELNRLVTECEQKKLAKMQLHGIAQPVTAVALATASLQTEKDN
# How it was run: as §1
# [4] = molecular target: T4, ERG (Homo sapiens, UniProt P11308 1-479)
# T4 sequence: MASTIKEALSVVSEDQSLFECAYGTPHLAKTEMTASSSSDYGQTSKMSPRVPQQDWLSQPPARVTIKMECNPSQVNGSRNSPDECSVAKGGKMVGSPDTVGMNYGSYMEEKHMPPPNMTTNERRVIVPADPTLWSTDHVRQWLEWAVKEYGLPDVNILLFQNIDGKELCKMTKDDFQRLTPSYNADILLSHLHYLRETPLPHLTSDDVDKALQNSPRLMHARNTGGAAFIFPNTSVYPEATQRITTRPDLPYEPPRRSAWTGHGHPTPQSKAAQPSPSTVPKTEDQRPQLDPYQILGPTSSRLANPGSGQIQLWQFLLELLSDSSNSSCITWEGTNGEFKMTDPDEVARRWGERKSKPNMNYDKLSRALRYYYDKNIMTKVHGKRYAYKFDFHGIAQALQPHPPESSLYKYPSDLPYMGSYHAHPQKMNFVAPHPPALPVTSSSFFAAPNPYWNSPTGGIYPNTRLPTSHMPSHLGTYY
# How it was run: as §1
# [5] = molecular target: ELF1 (Homo sapiens, UniProt P32519 1-619)
# How it was run: as §1
# [6] = molecular target: T5, EHF (Homo sapiens, UniProt Q9NZC4 1-300)
# T5 sequence: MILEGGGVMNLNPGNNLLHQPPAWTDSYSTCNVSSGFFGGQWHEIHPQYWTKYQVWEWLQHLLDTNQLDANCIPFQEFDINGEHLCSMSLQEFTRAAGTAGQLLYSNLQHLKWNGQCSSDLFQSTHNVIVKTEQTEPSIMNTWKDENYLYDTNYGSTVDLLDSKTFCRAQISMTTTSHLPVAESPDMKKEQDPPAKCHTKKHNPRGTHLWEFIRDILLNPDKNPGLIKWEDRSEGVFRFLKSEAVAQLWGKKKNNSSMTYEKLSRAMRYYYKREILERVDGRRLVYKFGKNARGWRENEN
# How it was run: as §1
# [7] = molecular target: SPI1 (Homo sapiens, UniProt P17947 1-270)
# How it was run: as §1
# [8] = molecular target: SPIB (Homo sapiens, UniProt Q01892 1-262)
# How it was run: as §1
# [9] = molecular target: T6, ELK3 (Homo sapiens, UniProt P41970 1-407)
# T6 sequence: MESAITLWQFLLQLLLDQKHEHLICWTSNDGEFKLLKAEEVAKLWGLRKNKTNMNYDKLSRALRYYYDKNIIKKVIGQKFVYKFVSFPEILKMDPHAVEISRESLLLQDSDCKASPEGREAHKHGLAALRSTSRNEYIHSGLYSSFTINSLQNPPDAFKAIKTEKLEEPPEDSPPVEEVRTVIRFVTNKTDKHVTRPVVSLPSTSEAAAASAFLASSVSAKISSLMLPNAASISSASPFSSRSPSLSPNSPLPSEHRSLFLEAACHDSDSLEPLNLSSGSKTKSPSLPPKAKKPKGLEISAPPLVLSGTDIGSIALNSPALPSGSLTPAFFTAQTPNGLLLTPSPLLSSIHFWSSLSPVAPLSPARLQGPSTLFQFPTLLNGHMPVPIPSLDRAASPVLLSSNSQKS
# How it was run: as §1
# Sequence of SPIB (Q01892 whole entry): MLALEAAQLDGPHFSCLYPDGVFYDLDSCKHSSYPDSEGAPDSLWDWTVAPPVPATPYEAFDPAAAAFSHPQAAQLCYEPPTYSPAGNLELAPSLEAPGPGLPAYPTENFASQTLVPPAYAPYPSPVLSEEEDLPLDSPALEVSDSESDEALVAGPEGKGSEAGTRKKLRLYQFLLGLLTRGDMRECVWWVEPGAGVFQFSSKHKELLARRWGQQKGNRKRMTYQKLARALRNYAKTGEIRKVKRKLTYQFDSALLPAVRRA
# Sequence of ELF1 (P32519 whole entry): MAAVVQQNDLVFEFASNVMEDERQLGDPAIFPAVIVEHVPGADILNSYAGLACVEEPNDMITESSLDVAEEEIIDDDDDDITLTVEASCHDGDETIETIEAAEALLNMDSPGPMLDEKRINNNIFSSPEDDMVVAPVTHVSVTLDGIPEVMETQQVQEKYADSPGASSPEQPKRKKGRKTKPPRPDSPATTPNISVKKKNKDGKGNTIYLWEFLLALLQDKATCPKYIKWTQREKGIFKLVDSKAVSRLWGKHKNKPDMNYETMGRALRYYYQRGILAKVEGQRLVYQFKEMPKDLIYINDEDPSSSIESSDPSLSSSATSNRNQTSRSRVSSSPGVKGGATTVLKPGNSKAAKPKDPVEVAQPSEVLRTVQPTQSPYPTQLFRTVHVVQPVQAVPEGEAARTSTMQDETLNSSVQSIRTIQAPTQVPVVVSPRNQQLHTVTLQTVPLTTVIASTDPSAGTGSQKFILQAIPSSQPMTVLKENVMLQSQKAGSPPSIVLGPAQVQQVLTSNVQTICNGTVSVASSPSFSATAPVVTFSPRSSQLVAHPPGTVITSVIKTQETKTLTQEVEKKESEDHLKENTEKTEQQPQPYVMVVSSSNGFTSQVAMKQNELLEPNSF
Sequence,binding signal [1],binding signal [2],binding signal [3],binding signal [4],binding signal [5],binding signal [6],binding signal [7],binding signal [8],binding signal [9]
AATCAC,"1.03 fold enrichment (6-mer frequency, TF over GST control)","1.08 fold enrichment (6-mer frequency, TF over GST control)","1.15 fold enrichment (6-mer frequency, TF over GST control)","1.08 fold enrichment (6-mer frequency, TF over GST control)","1.14 fold enrichment (6-mer frequency, TF over GST control)","1.08 fold enrichment (6-mer frequency, TF over GST control)","1.12 fold enrichment (6-mer frequency, TF over GST control)","1.07 fold enrichment (6-mer frequency, TF over GST control)","1.12 fold enrichment (6-mer frequency, TF over GST control)"
CCGGAT,"3.23 fold enrichment (6-mer frequency, TF over GST control)","3.45 fold enrichment (6-mer frequency, TF over GST control)","2.97 fold enrichment (6-mer frequency, TF over GST control)","4.05 fold enrichment (6-mer frequency, TF over GST control)","2.97 fold enrichment (6-mer frequency, TF over GST control)","3.16 fold enrichment (6-mer frequency, TF over GST control)","2.86 fold enrichment (6-mer frequency, TF over GST control)","3.26 fold enrichment (6-mer frequency, TF over GST control)","3.33 fold enrichment (6-mer frequency, TF over GST control)"
GCTTTG,"1.24 fold enrichment (6-mer frequency, TF over GST control)","1.1 fold enrichment (6-mer frequency, TF over GST control)","1.11 fold enrichment (6-mer frequency, TF over GST control)","1.15 fold enrichment (6-mer frequency, TF over GST control)","1.14 fold enrichment (6-mer frequency, TF over GST control)","1.15 fold enrichment (6-mer frequency, TF over GST control)","1.07 fold enrichment (6-mer frequency, TF over GST control)","1.14 fold enrichment (6-mer frequency, TF over GST control)","1.12 fold enrichment (6-mer frequency, TF over GST control)"
ACTCCG,"1.48 fold enrichment (6-mer frequency, TF over GST control)","1.5 fold enrichment (6-mer frequency, TF over GST control)","1.58 fold enrichment (6-mer frequency, TF over GST control)","1.43 fold enrichment (6-mer frequency, TF over GST control)","1.48 fold enrichment (6-mer frequency, TF over GST control)","1.42 fold enrichment (6-mer frequency, TF over GST control)","1.45 fold enrichment (6-mer frequency, TF over GST control)","1.44 fold enrichment (6-mer frequency, TF over GST control)","1.56 fold enrichment (6-mer frequency, TF over GST control)"
